Compound activity as filed in PubChem.
Shown are actives, neighbours in structure and some others; about 10% of the full set was active somewhere.
FLuc inh = Photinus pyralis luciferase inhibition; purified P. pyralis luciferase, luminescence, biochemical; Potency, µM (top dose mostly 115 µM), hits mostly inhibitors; hit rate 2.5% among 76,000; AID 1347043; note: % is set by controls: 0 for no effect and ±100 for the full control effect; nearly all actives have a fitted effect of over 65% in size
Target sequence (P08659 whole entry, looked up): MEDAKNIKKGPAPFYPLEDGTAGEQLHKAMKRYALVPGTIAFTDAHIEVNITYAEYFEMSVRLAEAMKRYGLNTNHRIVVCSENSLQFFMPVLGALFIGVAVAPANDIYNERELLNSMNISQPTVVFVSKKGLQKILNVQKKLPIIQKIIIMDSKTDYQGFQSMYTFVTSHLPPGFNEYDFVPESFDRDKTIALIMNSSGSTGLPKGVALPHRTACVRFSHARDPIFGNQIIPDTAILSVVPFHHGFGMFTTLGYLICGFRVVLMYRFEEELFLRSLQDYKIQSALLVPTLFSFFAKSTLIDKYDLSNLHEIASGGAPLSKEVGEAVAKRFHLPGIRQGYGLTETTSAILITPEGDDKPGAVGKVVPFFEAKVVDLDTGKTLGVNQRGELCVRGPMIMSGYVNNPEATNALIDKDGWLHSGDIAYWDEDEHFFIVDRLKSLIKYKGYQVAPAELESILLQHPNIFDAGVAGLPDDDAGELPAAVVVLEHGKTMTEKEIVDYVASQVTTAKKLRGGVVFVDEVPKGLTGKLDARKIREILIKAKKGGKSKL
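Biochemical qHTS: compound (6-point titration) added to 10uM D-luciferin plus 10uM ATP in Tris acetate pH 7.5 buffer with Mg, Tween-20 and BSA, then purified enzyme at 10nM; light output imaged.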
NPR1 antag = blocks ANP-stimulated signaling of human Npr1 receptor | HEK293 hNpr1 GloSensor cGMP, ANP-stimulated luminescence | Potency, µM (top dose mostly 46.3 µM), inactives show at the top dose activity change, negative = inhibition, most hits filed as inhibitors | hit rate 1.6% among 76,000; calls by dose curve; note: % is set by controls: 0 for no effect and ±100 for the full control effect; nearly all actives have a fitted effect of over 60% in size
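HEK293 cells stably expressing human Npr1 and cGMP GloSensor pGS-40F, loaded 2 h with 2% GloSensor reagent, given compound 30 min at room temperature. Luminescence read before and 20 min after 0.1 nM hNppA.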
3T3 cytotox = cytotoxic compounds in NIH 3T3 cells | NIH 3T3 viability, CellTiter-Glo ATP luminescence, 48-72 h | Potency, µM (doses to about 96.7 µM), for the others: top-dose activity change, negative = cytotoxicity, hits mostly inhibitors | hit rate 4.3% among 94,000; note: % is set by controls: 0 for no effect and ±100 for the full control effect; nearly all actives have a fitted effect of over 55% in size
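Viability of NIH 3T3 cells after 48 or 72 hr compound treatment at 37 °C was assessed by CellTiter-Glo, with luminescence imaged following a 10 min room-temperature step.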
GPT2 inh = blocks human glutamate pyruvate transaminase 2 | Recombinant GPT2, coupled pyruvate oxidase/HRP Amplex Red fluorescence | Potency, µM (titrated, usually from 57.7 µM), without a hit: top-dose activity change, negative = inhibition, most hits filed as inhibitors | AID 1671188 | Q8TD30 | hit rate 0.25% among 100,000; note: % is set by controls: 0 for no effect and ±100 for the full control effect; nearly all actives have a fitted effect of over 60% in size
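GPT2 10ng/uL, a-KG 250uM, L-Ala 2mM, HEPES pH7.5 + 0.0001% Tween; 30 min RT. Then Amplex mix (PO/HRP/ThPP), 30 min RT dark, fluorescence. AOA 50uM used as positive control.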
HEK cytotox = cytotoxic compounds in HEK 293 cells; Potency, µM (highest dose often 115 µM), for the others: top-dose activity change, negative = cytotoxicity, usual class: inhibitors; AID 1345083; HEK 293 viability, ATP luminescence (CellTiter-Glo), 48-72 h; hit rate 6.6% among 94,000; note: % is set by controls: 0 for no effect and ±100 for the full control effect; nearly all actives have a fitted effect of over 60% in size
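Cells seeded first (HEK 293, 250 cells/well), then compound added by pintool. Incubation ran 48 or 72 hr at 37 degree Celsius. CellTiter-Glo was added and luminescence imaged after 10 min at room temperature.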
Npr1 antag conf = confirmation of human Npr1 natriuretic peptide receptor antagonists; hit rate 76% among 1,400; Potency, µM (series often up to 57.6 µM), without a hit: at the top dose activity change, negative = inhibition, actives largely listed as inhibitors; HEK293 hNpr1 cGMP GloSensor luminescence, ANP-stimulated; AID 1347044; shares compounds with NPR1 antag; calls by dose curve; note: nearly all actives have a fitted effect of over 70% in size
NPR2 antag = selectivity test of Npr1 antagonists against human Npr2; shares compounds with NPR1 antag; HEK293 hNpr2 GloSensor cGMP luminescence, CNP-stimulated; Potency, µM (doses to about 57.6 µM), for inactives: at the highest dose activity change, negative = inhibition, actives largely listed as inhibitors; hit rate 67% among 1,400; AID 1347046; calls by dose curve; note: nearly all actives have a fitted effect of over 70% in size
FLuc counter = FLuc enzyme inhibition, Npr1 counter-screen. Potency, µM (series often up to 57.6 µM), without a hit: at the highest dose activity change, negative = inhibition, usual class: inhibitors. hit rate 0.7% among 1,400. purified FLuc enzyme, luminescence, Km substrate. shares compounds with NPR1 antag; note: 0% is about no effect
GloSensor cGMP = control cell line activity, Npr1 antagonist counter-screen; shares compounds with NPR1 antag; HEK293 GloSensor cGMP, SNP-stimulated, luminescence; Potency, µM (titrated, usually from 57.6 µM), without a hit: top-dose activity change, negative = inhibition, hits mostly inhibitors; hit rate 69% among 1,400; AID 1347051; calls by dose curve; note: % is set by controls: 0 for no effect and ±100 for the full control effect; nearly all actives have a fitted effect of over 70% in size
Starred values were filed as active, the others as inactive; i = inactive; ? = inconclusive; . = not tested or not shown; [ ] = another dose, or the depositor's remark. Unless noted, calls come from the whole dose curve; as a rule, active = well fitted curve in the direction sought with a large enough effect; inconclusive = small, poorly fitted or top-dose-only effect, or another doubt; inactive = no such curve, though single readings can be large; an effect the other way counts as inactive or inconclusive. Potency is the fitted concentration of half-maximal effect.

SMILES	FLuc inh	NPR1 antag	3T3 cytotox	GPT2 inh	HEK cytotox	Npr1 antag conf	NPR2 antag	FLuc counter	GloSensor cGMP
C#CCNC(=O)c1nc2sccn2c1-c1cccc(C(F)(F)F)c1	.	.	?	-13%[88.5 µM]	?	.	.	.	.
N#Cc1ccc(CN2CCC3(CC2)CC(c2cccc(C(F)(F)F)c2)=NO3)cc1	i	8.9µM*	28µM*	2%	32µM*	?	?	2%[86.2 µM]	?
O=C(CN1Cc2nc(-c3ccsc3)ccc2OCC1=O)N1CCCC1	i	-8%[70.6 µM]	?	-4%[88.5 µM]	-21%[172 µM]	.	.	.	.
COc1ccc(OCC2(C)COc3ccc(C(=O)Nc4ccccc4)cc3N2)cc1 (configuration not stated)	i	25µM*	?	-4%[88.5 µM]	?	35µM*	35µM*	-6%[86.2 µM]	35µM*
COCCN1Cc2ccccc2N(CC(O)Cc2ccccc2)CCC1=O (configuration not stated)	.	.	-20%	.	?	.	.	.	.
CCNC(=O)O[C@@H]1CO[C@H]2[C@@H]1OC[C@@H]2NCC1CCCCC1	i	3%[70.6 µM]	0%[174 µM]	i	i	.	.	.	.
O=C(O)COc1ccc(-c2nccc3c2C(=O)N(Cc2cccc(C(F)(F)F)c2)CC(CNC(=O)C2CCOCC2)O3)cc1 (configuration not stated)	i	?	?	-9%	?	8.6µM*	?	5%	5.4µM*
O=C(Nc1ccccc1)N1CCn2c(nn(-c3ccc(C(F)(F)F)cc3)c2=O)C1	i	?	?	-14%	45µM*	?	?	-2%[86.2 µM]	?
O=C(CCC1CCN(c2cc(NC3CC3)ncn2)CC1)N1CCN(c2ccccc2F)CC1	i	13µM*	?	i	?	24µM*	22µM*	-23%	24µM*
O=C(Nc1ccccc1F)N1CC2CCC(C1)N2Cc1ccc(Cl)cc1	.	.	?	4%	?	.	.	.	.
CN1CCN(Cc2cnn(-c3cccc(Cl)c3)c2)CC1CCO (configuration not stated)	i	-2%	?	1%	-26%	.	.	.	.
O=C(C1CCCN1C(=O)NC1CCCC1)N1CCC(N2Cc3ccccc3C2=O)CC1 (configuration not stated)	.	.	-11%	i	2%	.	.	.	.
COc1ccc2[nH]cc(CCNC(=O)c3ccc(N4CC5CC(C4)[C@H]4CCCC(=O)N4C5)nc3)c2c1 (some centres not stated)	i	-2%	-29%	-1%	-18%	.	.	.	.
COc1cccc(C(=O)N2CCC3(C2)NC(=O)N(Cc2ccc(Cl)cc2)C3=O)c1 (configuration not stated)	i	?	?	i	?	?	?	1%	-29%
N#Cc1ccccc1CN1CCCCCNC(=O)[C@@H]2CCC[C@@H]21	i	-3%	-28%	-13%	-15%	.	.	.	.
CC(C)Cn1c(=O)c(C(=O)NCC(F)(F)F)nc2cccnc21	.	.	-3%	-8%	5%	.	.	.	.
COc1ccc(C(=O)N2CCCn3nc(C)c(-c4ccccc4Oc4ccccc4)c32)cn1	i	-24%[70.6 µM]	?	1%[88.5 µM]	?	.	.	.	.
O=C(NCCCc1ccccc1)c1cc(-c2cccs2)c2cccn2n1	.	.	?	i	?	.	.	.	.
O=C(Nc1ccc2c(c1)OCCO2)N1CCCC1c1nc(CCOCC2CCCC2)no1 (configuration not stated)	?	0%	-23%	i	?	.	.	.	.
CC1=C[C@@H](CNC(=O)CCC(=O)O)[C@H](C(C)C)C[C@H]1Cc1nc2ccc(C)cc2[nH]1	i	7%[70.6 µM]	-2%[174 µM]	i	0%[172 µM]	.	.	.	.
O=C(NCc1c[nH]c2ncccc12)c1cccnc1	i	1%[70.6 µM]	-21%[138 µM]	-18%[88.5 µM]	-8%[172 µM]	.	.	.	.
O=C1Nc2ccccc2C12CCN(Cc1ccc(C(F)(F)F)cc1)C2 (configuration not stated)	.	.	?	i	?	.	.	.	.
Cc1cccc(C(=O)N2CCCN(Cc3ccncc3)C(c3ccccc3)CC(=O)NCC2)c1 (configuration not stated)	i	2%	-12%	i	-13%	.	.	.	.
CN(C)C(=O)N1CCCC(C(=O)N2CCC(c3ccccc3)CC2)C1 (configuration not stated)	.	.	-7%	2%	-9%	.	.	.	.
Cc1ccc(NC(=O)Cn2cccc2-c2nc(-c3ccc4c(c3)OCO4)no2)c(Cl)c1	i	-24%	i	i	-2%	.	.	.	.
SMILES	FLuc inh	NPR1 antag	3T3 cytotox	GPT2 inh	HEK cytotox	Npr1 antag conf	NPR2 antag	FLuc counter	GloSensor cGMP
CC1=NS(=O)(=O)N(C)C=C1C(=O)OCc1noc(-c2ccccc2F)n1	i	11µM*	?	4%	-32%	19µM*	17µM*	-13%	14µM*
O=C(Nc1ccc(F)cc1)c1c[nH]c2cccnc12	.	.	?	i	?	?	?	4.4µM*	22µM*
CC(=O)N1CCC(N2CC[C@H](c3nc4ccccc4s3)C2)CC1	?	2%[70.6 µM]	i	i	-11%[172 µM]	.	.	.	.
Cc1ccccc1S(=O)(=O)N1CCCC(CCC(=O)Nc2cccc(Cl)c2)C1 (configuration not stated)	i	11µM*	?	-22%	22µM*	24µM*	27µM*	2%	27µM*
Cc1ccc(OCCC2CCN(C(=O)CCCC(=O)n3nc(C)c4ccccc43)C2)cc1 (configuration not stated)	i	10µM*	?	i	40µM*	11µM*	14µM*	0%	11µM*
O=C(NC1CCN(c2cc(-c3ccccc3)[nH]n2)CC1)c1cc(Cl)ccc1F	i	-21%	?	i	?	-22%	-23%	2%	-19%
COc1ccc(-c2cc(-c3ccc(F)cc3OC)cn3cncc23)cc1	i	-5%[70.6 µM]	?	?	?	.	.	.	.
Cc1ccc(-c2cn3cc(C(=O)NCc4ccccc4)nc3s2)cc1	.	.	-29%	i	?	.	.	.	.
CC(=O)NC1(C)CCCN(c2ccc(Oc3ccccc3)cc2)C1 (configuration not stated)	i	18µM*	?	?	?	20µM*	20µM*	?	16µM*
